This passage reports composite z-score and z-score results from PubChem BioAssay.

Structures are written as SMILES. Calls of active or inactive are those of the source.

Assay [1] relates to Plasmodium falciparum Sir2 (PF13_0152, Sir2A). In words: pfSir2 binders on small-molecule microarrays, primary screen, biochemical, small-molecule microarray, 635 nm fluorescence (AID 1098).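 Note: score merges spot fluorescence intensity with its signal-to-noise ratio.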 To be noted: small-molecule microarray binding, fluorescence 635 nm; higher = more signal.
Assay [2] is described as follows: small-molecule microarray binders of probe aDKK1, primary screen, biochemical, biotinylated probe, 635/667 nm fluorescence (AID 1099).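 Note: score merges 667nm spot fluorescence with signal to noise across triplicate slides; reference of the scale not given here.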 The conditions noted are these: higher = more signal.
Assay [3] can be described thus: small-molecule microarray binders of probe aCHRDL2, primary screen, biochemical, biotinylated probe, 635/667 nm fluorescence (AID 1100). The conditions noted are these: higher = more signal.
A short description of assay [4]: splicing luciferase reporter signal modulators, primary screen, spliceosome inhibition project, cell-based, HEK293, splice +/- reporter (AID 1101).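 Note: HEK293 cells carrying a splicing-competent luciferase reporter gene; test concentration not given here.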 To be noted: luminescence, 24 h, higher = more signal, called active from +8 up or from −8 down. In general terms: Reporter assays use an easily measured gene product as a stand-in for the process of interest.
Assay [5] addresses Fibroblast growth factor 10 (Homo sapiens) (UniProt O15520). Nature of the assay: FGF10 binders on small-molecule microarrays, primary screen, biochemical, small-molecule microarray, 635 nm fluorescence (AID 1102). To be noted: FGF10 binding, fluorescence 635 nm, higher = more signal.
Assay [6] concerns glycogen synthase kinase-3 (GSK3A per assay name; protocol says GSK3B). In words: GSK3 binders on small-molecule microarrays, primary screen, biochemical, small-molecule microarray, 635 nm fluorescence, GSK3A (AID 1103). Note: the record names both GSK3A and GSK3B. To be noted: small-molecule microarray binding, fluorescence 635 nm; higher = more signal.
Assay [7] has as its target Epidermal growth factor receptor (Homo sapiens) (UniProt P00533). Nature of the assay: EGFR binders on small-molecule microarrays, primary screen, biochemical, small-molecule microarray, 635 nm fluorescence (AID 1104).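 Note: score merges 667 nm emission intensity with spot signal to noise over triplicate slides.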 The conditions noted are these: EGFR binding, higher = more signal.
Assay [8] concerns the target Follistatin-related protein 3 (Homo sapiens) (UniProt O95633). In words: FSTL3 binders on small-molecule microarrays, primary screen, biochemical, small-molecule microarray, 635 nm fluorescence (AID 1105).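 Note: score merges emission near 667 nm and signal to noise per printed spot across three slides.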 The conditions noted are these: FSTL3 binding, higher = more signal.
Assay [9] concerns the target Dickkopf-related protein 1 (Homo sapiens) (UniProt O94907). Nature of the assay: DKK1 binders on small-molecule microarrays, primary screen, biochemical, small-molecule microarray, 635 nm fluorescence scan (AID 1106).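 Note: score merges emission near 667 nm with signal to noise over three replicate slides.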 The conditions noted are these: DKK1 binding, higher = more signal.
The test system of assay [10] is Inhibin beta A chain (activin A). Nature of the assay: INHBA (activin A) binders on microarrays, primary screen, biochemical, small-molecule microarray, 635 nm fluorescence scan (AID 1107).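 Note: mouse activin A protein probed at 4.33 µg/mL on printed slides; score merges bound-protein fluorescence near 667 nm with spot signal-to-noise.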 To be noted: small-molecule microarray binding, higher = more signal.

Fibroblast growth factor 10 (Homo sapiens), sequence (O15520 whole entry, looked up): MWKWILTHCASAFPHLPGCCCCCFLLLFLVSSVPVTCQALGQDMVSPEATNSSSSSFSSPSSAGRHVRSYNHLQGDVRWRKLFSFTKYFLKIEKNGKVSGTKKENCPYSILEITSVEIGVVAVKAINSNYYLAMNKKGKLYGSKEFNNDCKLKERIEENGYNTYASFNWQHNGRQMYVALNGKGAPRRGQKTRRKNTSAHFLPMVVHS
Dickkopf-related protein 1 (Homo sapiens), sequence (O94907 whole entry, looked up): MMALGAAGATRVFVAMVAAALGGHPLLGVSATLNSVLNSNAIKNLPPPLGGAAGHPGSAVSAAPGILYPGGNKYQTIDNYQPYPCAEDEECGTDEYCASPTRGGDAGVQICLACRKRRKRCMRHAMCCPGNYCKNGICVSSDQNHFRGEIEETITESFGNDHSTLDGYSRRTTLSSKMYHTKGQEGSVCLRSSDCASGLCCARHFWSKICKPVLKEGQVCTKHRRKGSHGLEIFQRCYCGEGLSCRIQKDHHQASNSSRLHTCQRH
Epidermal growth factor receptor (Homo sapiens), sequence (P00533 whole entry, looked up): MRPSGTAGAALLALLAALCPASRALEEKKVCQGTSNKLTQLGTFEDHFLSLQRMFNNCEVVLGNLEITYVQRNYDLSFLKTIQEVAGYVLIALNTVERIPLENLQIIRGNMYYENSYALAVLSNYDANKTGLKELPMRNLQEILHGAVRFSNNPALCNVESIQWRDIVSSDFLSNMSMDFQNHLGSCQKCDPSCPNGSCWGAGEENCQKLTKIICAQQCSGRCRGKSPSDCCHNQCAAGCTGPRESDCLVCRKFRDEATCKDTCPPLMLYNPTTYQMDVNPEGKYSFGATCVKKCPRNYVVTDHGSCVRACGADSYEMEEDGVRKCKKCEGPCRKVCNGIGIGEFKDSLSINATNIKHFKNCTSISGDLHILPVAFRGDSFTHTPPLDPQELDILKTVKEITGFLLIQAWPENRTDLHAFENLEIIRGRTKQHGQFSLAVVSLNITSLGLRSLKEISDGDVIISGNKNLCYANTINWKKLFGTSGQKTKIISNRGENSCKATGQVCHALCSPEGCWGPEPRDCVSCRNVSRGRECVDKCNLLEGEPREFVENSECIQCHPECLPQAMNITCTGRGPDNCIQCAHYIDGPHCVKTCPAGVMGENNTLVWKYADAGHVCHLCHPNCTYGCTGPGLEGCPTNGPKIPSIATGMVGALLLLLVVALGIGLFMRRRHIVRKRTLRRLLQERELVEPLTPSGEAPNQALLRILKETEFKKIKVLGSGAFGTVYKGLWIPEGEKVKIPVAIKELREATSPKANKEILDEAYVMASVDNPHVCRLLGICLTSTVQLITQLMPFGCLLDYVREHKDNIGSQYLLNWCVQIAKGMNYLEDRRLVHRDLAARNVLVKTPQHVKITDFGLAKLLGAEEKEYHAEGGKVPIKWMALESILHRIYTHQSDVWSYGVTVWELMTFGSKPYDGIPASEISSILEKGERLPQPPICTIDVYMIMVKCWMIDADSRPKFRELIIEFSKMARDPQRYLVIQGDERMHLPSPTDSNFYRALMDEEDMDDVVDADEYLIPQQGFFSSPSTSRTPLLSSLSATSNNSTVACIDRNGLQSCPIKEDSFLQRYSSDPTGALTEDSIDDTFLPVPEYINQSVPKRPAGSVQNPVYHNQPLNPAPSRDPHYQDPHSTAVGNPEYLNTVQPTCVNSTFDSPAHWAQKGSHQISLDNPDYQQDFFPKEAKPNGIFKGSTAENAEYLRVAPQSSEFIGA
Follistatin-related protein 3 (Homo sapiens), sequence (O95633 whole entry, looked up): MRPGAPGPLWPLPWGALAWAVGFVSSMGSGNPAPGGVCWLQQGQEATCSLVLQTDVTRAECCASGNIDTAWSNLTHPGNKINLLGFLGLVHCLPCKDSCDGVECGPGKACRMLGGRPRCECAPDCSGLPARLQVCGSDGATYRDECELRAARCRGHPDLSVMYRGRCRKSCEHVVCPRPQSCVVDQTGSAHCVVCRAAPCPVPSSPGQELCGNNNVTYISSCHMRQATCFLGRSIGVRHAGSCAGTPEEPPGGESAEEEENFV

Regarding `Cc1ccc(S[C@]2(C(=O)O)CC(=O)N(C3CCCCC3)[C@@H]2c2ccc(CO)cc2I)cc1`, the composite z-score was 1.48 in assay [1]; 0.431 in assay [2]; 0.903 in assay [3]; 1.27 in [5]; 0.797 in [6]; -0.131 in assay [7]. Further, the composite z-score in [8] is 1.04; in [9], -0.231; in assay [10] it was 1.06. In assay [4], the z-score is -0.443 (inactive).

On to `C[C@@H]1NC(=O)[C@@H](Cc2ccccc2)NC(=O)[C@@]23C(=O)N[C@@H](Cc4ccccc4)C2[C@H](C)[C@@]2(C)O[C@H]2C3/C=C/C/C=C\CNC1=O` (stereo not given in full), for which the composite z-score was 1.02 in [1]; -0.259 in assay [2]; -0.17 in assay [3]; -0.2 in [5]; -0.769 in assay [6]; -0.318 in assay [7]. Besides, the figures for the composite z-score in assay [8], in [9] and in assay [10] were 0.119, 0.0252 and 1.16, respectively. For the same compound, in assay [4], the z-score is 0.138 (inactive).

As for `COc1ccc(CCNC(=O)[C@@H]2c3ccccc3C(=O)N(C3CCCCC3)[C@H]2c2ccc(CO)cc2)cc1`, the composite z-score in [1] is 1.35; in [2], 0.0099; in [3] it was 0.692; in [5], 0.542; in [6], 0.32; in assay [7] it was -0.227. In addition, the composite z-score was 0.0696 in [8], -0.487 in assay [9] and 0.177 in assay [10]. Moreover, the z-score in assay [4] was 0.43 (inactive).

For the compound `COCCCNC(=O)[C@@]1(CCC(=O)OC(C)(C)C)N=C(c2ccc(OCCCO)cc2)O[C@H]1c1ccccc1N=[N+]=[N-]`, the composite z-score in assay [1] was 1.46; in assay [2] it was 1.36; in assay [3] it was 1.32; in [5], 1.23; in assay [6], 1.31; in assay [7], -0.182. Also, the figures for the composite z-score in [8], in assay [9] and in assay [10] were 0.209, 0.795 and 0.739, respectively. For the same compound, the z-score in assay [4] is -0.912 (inactive).

With `C=CCN1Cc2ccccc2[C@@H]2OC(c3ccc(OCCCO)cc3)=N[C@]2(CC=C)C1=O`, the composite z-score in assay [1] amounted to 1.5; in [2], 2.15; in assay [3], 1.07; in assay [5], 0.862; in assay [6] it was 1.22; in [7], 0.724. The composite z-score in assay [8] turned out to be 1.48; in [9] it was 1.33; in [10], 1.68. Besides, in [4], the z-score was -1.25 (inactive).

Consider `CC(C)N1C(=O)c2ccccc2[C@@H](C(=O)NCCN2CCOCC2)[C@@H]1c1ccc(CO)cc1`, for which the composite z-score in [1] was -0.256; in assay [2], -0.005; in assay [3], 0.917; in assay [5], -2.1; in [6] it was -1.05; in assay [7], -1.85. Further, the composite z-score in [8] was -1.01; in assay [9] it was -1.19; in assay [10], -0.0564. In assay [4], the z-score is -0.141 (inactive).

Consider `C=CC[C@]1(C(=O)N2CCOCC2)COC(c2ccc(OCCCO)cc2)=N1`, for which the composite z-score was 1.76 in assay [1]; -0.016 in [2]; 0.431 in [3]; 0.66 in assay [5]; 0.438 in [6]; -0.238 in [7]. Further, the composite z-score was determined as 0.264 in [8], 0.188 in [9] and 0.976 in assay [10]. The z-score in assay [4] was -0.612 (inactive).

Regarding `CC1CC/C=C\[C@H]2OC34C=CCN(Cc5ccccc5)C(=O)[C@H]3N(C(CO)C(C)C)C(=O)[C@@H]4C2C(=O)O1` (stereo not given in full), the composite z-score is 0.659 in assay [1]; -0.239 in assay [2]; 0.146 in assay [3]; -0.871 in assay [5]; -0.484 in assay [6]; -0.471 in assay [7]. In addition, the composite z-score was -0.902 in assay [8], -0.415 in assay [9] and 1.09 in [10]. For the same compound, the z-score in assay [4] was -0.124 (inactive).

For `C=C(COC)/C(=C/C[C@H](OC(=O)c1ccncc1)c1ccc(CO)o1)c1cnc2ccccc2c1`, the composite z-score was 0.296 in assay [1]; -0.155 in assay [2]; -0.137 in assay [3]; 1.12 in assay [5]; 0.986 in assay [6]; 0.387 in assay [7]. In addition, the composite z-score in [8] came out at 1.34; in assay [9] it was 0.348; in assay [10] it was 1.81. Besides, the z-score in [4] is 0.801 (inactive).

In the case of `CO[C@H]1O[C@H](CO)[C@@H](OC(=O)Nc2ccc(Br)cc2)[C@@H]2OC(=O)[C@@H](Cc3ccccc3)C/C=C/C[C@H](Cc3ccccc3)C(=O)O[C@@H]12`, the composite z-score is 0.939 in [1]; -0.139 in assay [2]; 0.265 in [3]; 0.767 in [5]; 0.602 in assay [6]; -0.265 in assay [7]. Moreover, the figures for the composite z-score in [8], in assay [9] and in assay [10] were -0.0749, -0.0375 and 0.517, respectively. Also, the z-score in assay [4] was -0.913 (inactive).

For `[N-]=[N+]=Nc1ccccc1C[C@]1(C(=O)NCCN2CCOCC2)COC(c2ccc(OCCCO)cc2)=N1`, the composite z-score in assay [1] is 1.01; in assay [2], 0.424; in assay [3] it was 0.909; in [5], 0.318; in [6], 1.3; in assay [7], -0.408. In addition, the results for the composite z-score in assay [8], in assay [9] and in assay [10] were -0.264, 0.234 and 0.472, respectively. Moreover, the z-score in [4] was -0.388 (inactive).

Consider `CCOC(=O)C[C@H]1[C@H](OC(=O)c2ccccc2-c2ccccc2)[C@@H](NC(=O)c2ccc3ccccc3n2)c2cc(OCCCO)ccc2N1C(=O)Cc1ccc(OC)cc1`, for which the composite z-score is -0.235 in assay [1]; 0.0006 in [2]; -0.302 in assay [3]; 0.463 in assay [5]; 0.0131 in [6]; 0.238 in assay [7]. For the same compound, the composite z-score is 0.176 in assay [8], 0.0349 in [9] and 0.711 in [10]. Besides, the z-score in assay [4] was -0.378 (inactive).

For `C=CCNC(=O)[C@H]1[C@@H]2C(=O)O[C@@H](c3ccccc3)[C@@H](c3ccccc3)N2[C@@H](c2ccccc2OCCO)[C@]12C(=O)N(C(=O)OCCOC)c1ccc(C#CC3(O)CCCCCC3)cc12`, the composite z-score is 1.32 in assay [1]; -0.115 in assay [2]; 0.457 in assay [3]; 1.13 in assay [5]; 0.562 in [6]; 0.383 in assay [7]. Besides, the results for the composite z-score in assay [8], in assay [9] and in assay [10] were 0.502, -0.515 and 1.07, respectively. Further, the z-score in assay [4] was -0.725 (inactive).

On to `C=CCC(OC(C)=O)[C@@H]1[C@@H](N(Cc2cccc3ccccc23)C(=O)Cc2ccc(F)cc2)c2cc(OCCCO)ccc2N1C(=O)c1ccc2ccccc2c1` (stereo not given in full), for which the composite z-score in assay [1] is -0.246; in assay [2] it was -0.469; in assay [3], 0.0515; in [5] it was -0.134; in [6], 0.0566; in assay [7] it was 0.0199. The composite z-score turned out to be 0.565 in assay [8], 0.301 in [9] and 1.24 in assay [10]. Further, the z-score in [4] was -0.527 (inactive).

Take `CCOC(=O)C[C@H]1[C@H](OC(=O)Cc2ccc3c(c2)OCO3)[C@@H](NC(=O)c2ccc3ccccc3n2)c2cc(OCCCO)ccc2N1C(=O)c1ccccc1`: the composite z-score in assay [1] is 0.153; in [2] it was 0.0565; in assay [3], -0.33; in [5] it was 0.445; in assay [6], 0.0897; in assay [7], 0.0654. Moreover, the composite z-score turned out to be 0.73 in [8], 0.283 in assay [9] and 0.696 in assay [10]. The z-score in [4] was -0.149 (inactive).
